# Results reported in the supplement of paper PMC8975748.
# Structures can show the parent of a compound that is named as a salt.
# Tested on: Saccharomyces cerevisiae BY4741 SeMeCo community
# Assay: z-score of subpopulation abundance vs DMSO median, subpopulation auxotrophic for HM; higher = larger share of this subpopulation than in DMSO controls
# Conditions: 10 µM; 24 h; SM minimal medium; subpopulation (auxotrophy): HM
# Method: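 Fluorescent four-plasmid SeMeCo (self-establishing metabolically cooperating S. cerevisiae BY4741 community; plasmids pH-mRuby2, pL-mWasabi, pU-eCFP, pM-TagRFP657) was grown 24 h in minimal SM medium with each Selleck FDA-approved drug at 10 µM in 384-well plates. Cells were fixed and imaged by high-content confocal microscopy. For each auxotrophic subpopulation (and the prototroph), a z-score gives the deviation from the DMSO vehicle-control population median.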
row,SMILES,z-score of subpopulation abundance
1,OC1(c2ccc(Cl)c(C(F)(F)F)c2)CCN(CCCC(c2ccc(F)cc2)c2ccc(F)cc2)CC1 [Penfluridol],0.4
2,C=C1c2cccc(O)c2C(O)=C2C(=O)[C@]3(O)C(O)=C(C(N)=O)C(=O)[C@@H](N(C)C)[C@@H]3[C@@H](O)[C@H]12 [Methacycline HCl],0.54
3,CC(C(=O)O)c1ccc2c(c1)[nH]c1ccc(Cl)cc12 (stereo not given) [Carprofen],-2.19
4,CNCCCN1c2ccccc2CCc2ccccc21 [Desipramine Hydrochloride],0.82
5,CCC(C)(C)c1ccc(CC(C)CN2C[C@@H](C)O[C@@H](C)C2)cc1 (stereo not given in full) [Amorolfine HCl],8.92
6,C=C[C@H]1CN2CC[C@H]1C[C@H]2[C@H](O)c1ccnc2ccc(OC)cc12 [Quinine HCl Dihydrate],-0.08
7,CC(C)c1c(C(=O)Nc2ccccc2)c(-c2ccccc2)c(-c2ccc(F)cc2)n1CC[C@@H](O)C[C@@H](O)CC(=O)O [Atorvastatin Calcium],9.85
8,CN(C)CCn1nnnc1SCC1=C(C(=O)O)N2C(=O)[C@@H](NC(=O)Cc3csc(N)n3)[C@H]2SC1 [Cefotiam hydrochloride],1.4
9,CC1(C)S[C@@H]2[C@H](NC(=O)Cc3ccccc3)C(=O)N2[C@H]1C(=O)O.CCN(CC)CCOC(=O)c1ccc(N)cc1 [Penicillin G Procaine],0.69
10,CCCCCCCCCCCCCCCCOP(=O)([O-])OCC[N+](C)(C)C [Miltefosine],0.26
11,Cc1cc(NS(=O)(=O)c2ccc(N)cc2)no1 [Sulfamethoxazole],0.18
12,O=C1N=C(O)NC1(c1ccccc1)c1ccccc1 [Phenytoin Sodium],-1.02
13,CC1(C)S[C@@H]2[C@H](NC(=O)[C@H](NC(=O)N3CCN(S(C)(=O)=O)C3=O)c3ccccc3)C(=O)N2[C@H]1C(=O)O [Mezlocillin Sodium],-0.71
14,Cc1cc(C)nc(NS(=O)(=O)c2ccc(N)cc2)n1 [Sulfamethazine Sodium Salt],-0.79
15,C[C@@H](O)[C@H]1C(=O)N2C(C(=O)O)=C(S[C@@H]3CN[C@H](C(=O)N(C)C)C3)[C@H](C)[C@H]12 [Meropenem Trihydrate],1.13
16,CCCc1nn(C)c2c(=O)[nH]c(-c3cc(S(=O)(=O)N4CCN(C)CC4)ccc3OCC)nc12 [Sildenafil],-0.93
17,CN(C)[C@@H](CCOc1cccc2ccccc12)c1ccccc1 [Dapoxetine HCl],-0.39
18,COc1ccc2[nH]c([S+]([O-])Cc3ncc(C)c(OC)c3C)nc2c1 (stereo not given) [Omeprazole],0.37
19,O=C(O)Cc1ccccc1Nc1c(Cl)cccc1Cl [Diclofenac Diethylamine],-0.49
20,C[n+]1ccccc1/C=N/O [Pralidoxime chloride],-0.08

row,SMILES,z-score of subpopulation abundance
1,Clc1ccc(C(Cn2ccnc2)OCc2ccc(Sc3ccccc3)cc2)c(Cl)c1 (stereo not given) [Fenticonazole Nitrate],-6.61
2,CCCCOC(=O)c1ccc(O)cc1 [Butylparaben],-1.19
3,N[C@@H](C(=O)N[C@@H]1C(=O)N2C(C(=O)O)=C(Cl)CS[C@H]12)c1ccccc1 [Cefaclor],0.64
4,Cc1ncc([N+](=O)[O-])n1CCO [Metronidazole],-0.42
5,Nc1ccc(S(=O)(=O)Nc2cnc3ccccc3n2)cc1 [Sulfaquinoxaline sodium],0.61
6,O=C(CCCN1CCN(c2ccccn2)CC1)c1ccc(F)cc1 [Azaperone],-0.63
7,O=C1c2cccc3c2[C@H](CCC3)CN1[C@@H]1CN2CCC1CC2 [Palonosetron],-0.24
8,CO/N=C(\C(=O)N[C@@H]1C(=O)N2C(C(=O)O)=CCS[C@H]12)c1csc(N)n1 [Ceftizoxime sodium],-0.06
9,O=c1ccc2cc(O)c(O)cc2o1 [Esculetin],3.75
10,Cn1nnc(-c2ccc(-c3ccc(N4C[C@H](COP(=O)(O)O)OC4=O)cc3F)cn2)n1 [Tedizolid Phosphate],-0.87
11,C#C[C@]1(O)CC[C@H]2[C@@H]3CCc4cc(OC5CCCC5)ccc4[C@H]3CC[C@@]21C [Quinestrol],0.17
12,COc1ccc(CCN(C)CCCC(C#N)(c2ccc(OC)c(OC)c2)C(C)C)cc1OC (stereo not given) [Verapamil HCl],-0.27
13,NC(=O)c1cn(Cc2c(F)cccc2F)nn1 [Rufinamide],0.75
14,CC(C[N+](C)(C)C)OC(N)=O (stereo not given) [Bethanechol chloride],0.07
15,CN(C)CCCN1c2ccccc2CCc2ccc(Cl)cc21 [Clomipramine HCl],0.1
16,CCCCCCCCN=c1ccn(CCCCCCCCCCn2ccc(=NCCCCCCCC)cc2)cc1 [Octenidine Dihydrochloride],6.33
17,COc1ccc(C(Cl)=C(c2ccc(OC)cc2)c2ccc(OC)cc2)cc1 [Chlorotrianisene],1.06
18,CCN(CC)C(=O)C1(c2ccccc2)CC1CN (stereo not given) [Milnacipran HCl],-0.8
19,CN[C@@H]1[C@H](O[C@H]2[C@H](O[C@H]3[C@H](O)[C@@H](O)[C@H](N=C(N)N)[C@@H](O)[C@@H]3N=C(N)N)O[C@@H](C)[C@]2(O)C=O)O[C@@H](CO)[C@H](O)[C@H]1O [Streptomycin sulfate],0.19
20,CCOc1cc(N)c(Cl)cc1C(=O)NCC1CN(Cc2ccc(F)cc2)CCO1 (stereo not given) [Mosapride Citrate],0.32
